Results published in PubChem BioAssay AID720579 (National Center for Advancing Translational Sciences (NCATS), 2013).
“And” between values parts separate entries of the source, which are not always exact repeats. Equal values may be shown once. Screen size: about 310,000 compounds; about 1,900 (0.61%) were called active. Roughly 8% stayed inconclusive and do not appear here. Calls come from the whole dose curve; tested in A549 cells. Shown is part of a subset that was picked to be rich in actives. The source holds several records for some structures; these can differ, active in one and inactive in another.

Test: qHTS for Stage-Specific Inhibitors of Vaccinia Orthopoxvirus: mCherry Reporter Primary qHTS; note: nearly all actives have a fitted effect of over 35% in size
Settings: Vaccinia virus mCherry reporter infection, fluorescence; series mostly up to 36.5 µM; activity change, negative = inhibition: at the top concentration
% is set by controls: 0 for no effect and ±100 for the full control effect; potency is the fitted concentration of half-maximal effect.

Row | SMILES | activity change, negative = inhibition | outcome | Potency
1 | CC(C)NC(=S)NN=C1CCCCCCCCCCC1 | -5.08% (inactive) | – | –
2 | CCn1c(=O)c(=O)[nH]c2c(=O)oc3ccc(S(=O)(=O)Nc4ccc(OC)cc4)cc3c21 | -4.06% (inactive) | – | –
3 | O=C(Nc1ccc(Cl)cn1)c1ccccc1-c1ccccc1 | – | inactive | –
4 | Cc1ccc(S(=O)(=O)N(CCc2ccccc2)c2ccc3c(c2)C2CC3CCN2C(=O)OCc2ccccc2)cc1 (configuration not stated) | -6.6% (inactive) | – | –
5 | Cc1cccc(CNC(=O)c2cnn(-c3nccc(-c4ccccc4F)n3)c2C2CC2)n1 | -8.11% (inactive) | – | –
6 | O=C(Nc1ccccc1Cl)O/N=C(/c1ccccc1)c1ccccn1 | -20.6% (inactive) | – | –
7 | CC(=O)c1cccc(-c2cnc3c(NC=O)cc(-c4cccc(C(=O)N(C)C)c4)cn23)c1 | -29.9% (inactive) | – | –
8 | c1ccc2c(c1)[I+]c1ccccc1-2 | – | – | inactive and 12.6 µM (active)
9 | CC(=O)c1cccc(-c2cnc3c(NC=O)cc(-c4ccc(N(C)C)cc4)cn23)c1 | -17.7% (inactive) | – | –
10 | CCc1nc2c(OCc3ccc(C(=O)OC)cc3)cccn2c1N(C)C(=O)C(C)C | – | inactive | –
11 | OC[C@@H]1CN(Cc2ccncc2)C[C@H](n2cnc3c(N4CCN(c5ccccc5)CC4)ncnc32)O1 | – | – | 11.2 µM (active)
12 | CCOc1ccc(OCc2ccc(C(=O)N(C)c3ccccc3)o2)cc1 | -11.1% (inactive) | – | –
13 | COC(=O)[C@]12CCCCC=C1N(Cc1ccco1)C(=O)[C@H](CC(=O)NCC1CCCCC1)C2 | 32.7% (inactive) | – | –
14 | COc1ccc(C(=O)N2CCCCC2c2cc(C(=O)Nc3ccccc3)no2)cc1 (configuration not stated) | – | inactive | –
15 | Cc1cc2c(cc1C)N1C(=O)c3cc4ccccc4cc3NC(=O)C1C(=O)N2 (configuration not stated) | 11.5% (inactive) | – | –
16 | CCOC(=O)[C@]12CCCC=C1N(Cc1ccc3c(c1)OCO3)C(=O)[C@H](CC(=O)N1CCN(C(=O)c3ccco3)CC1)C2 | 17.3% (inactive) | – | –
17 | COc1cc(Cl)c(C)cc1Nc1nnc(-n2nc(C)cc2C)c2ccccc12 | – | inactive | –
18 | Nc1nc(SCc2ccc([N+](=O)[O-])cc2)c2ncn(C3OC(CO)C(O)C3O)c2n1 (configuration not stated) | -29.7% (inactive) | – | –
19 | Oc1ccc(N=Nc2nccs2)c(O)c1 | – | – | 3.98 µM (active)
20 | C=C1C=C(C(F)F)n2ncc(C(=O)NCCc3ccccc3OC)c2N1 | -8.11% (inactive) | – | –
21 | CCNc1nc(NCC)nc(N/N=C/c2ccc(O)c(OC)c2)n1 | -15.6% (inactive) | – | –
22 | COc1ccc(CC(=O)NC(C)CCc2ccccc2)cc1 (configuration not stated) | 2.27% (inactive) | – | –
23 | CCc1nc2ccc(C(=O)NC3CCN(Cc4ccccc4)CC3)cn2c1N(CC)CCOC | 28.2% (inactive) | – | –
24 | CC(C)C[C@H]1CNC(=S)N1C[C@H]1CCCN1C[C@H](Cc1ccc(O)cc1)N1C[C@H](Cc2ccc(O)cc2)N(CC2CCCCC2)C1=S | -18.3% (inactive) | – | –
25 | COc1ccc(S(=O)(=O)NCCc2c[nH]c3ccccc23)cc1OC | – | inactive | –
26 | CCN(CC)S(=O)(=O)c1ccc(N2CCN(C)CC2)c(NC(=O)Nc2ccccc2F)c1 | -18.6% (inactive) | – | –

Row | SMILES | activity change, negative = inhibition | outcome | Potency
27 | N#Cc1ccc(C(C(=O)NCc2ccccc2)n2c(=O)c(-c3ccco3)nc3ccccc32)cc1 (configuration not stated) | – | inactive | –
28 | COc1ccc(-c2cc(C(=O)Nc3ccccc3O)c3ccccc3n2)cc1 | -20.4% (inactive) | – | –
29 | CN(C)CCNC(=O)c1ccc(-c2cn3c(-c4ccc(Oc5ccccc5)cc4)cnc3cn2)cc1 | -5.42% (inactive) | – | –
30 | COC(=O)c1ccc2nc(-c3ccccc3)c(Cc3ccc(OC)cc3C)n2c1 | -4.32% (inactive) | – | –
31 | O=C(C1CC(=O)N(C2CCCCC2)C1)N1CCN(c2ccccc2)CC1 (configuration not stated) | -0.781% (inactive) | – | –
32 | CCOc1ccc(-c2cc(C(=O)N/N=C/c3ccc(O)cc3)c3ccccc3n2)cc1 | – | – | 3.98 µM (active)
33 | CN(C)c1cccc(NC(=O)c2ccc(-c3ccc(F)c(F)c3)c3ccoc23)c1 | – | inactive | –
34 | CC(=O)c1ccc(Nc2nc(C(N)c3ccccc3Cl)cs2)cc1 (configuration not stated) | -16.5% (inactive) | – | –
35 | CC(NC(=O)CSc1nc2c(cc1C#N)CN(C)CC2)c1ccccc1 (configuration not stated) | – | – | 10 µM (active)
36 | C=CCC[C@H](Cc1ccc(F)cc1)C(=O)OC[C@@H](NC(=O)[C@@H](CC=C)CC(=O)N[C@H](CO)Cc1ccccc1)C(C)(C)C | – | – | 12.6 µM (active)
37 | COC(=O)[C@]12CCCCC=C1N(CCC1=CCCCC1)C(=O)[C@H](CC(=O)N1CCSCC1)C2 | -2.98% (inactive) | – | –
38 | CC1(C(=O)Nc2cccnc2)Cc2c(-c3ccccc3)ccnc2O1 (configuration not stated) | 3.66% (inactive) | – | –
39 | Cc1ccsc1C(=O)N/N=C/c1ccc([N+](=O)[O-])cc1 | -19.9% (inactive) | – | –
40 | CC1(C)OC(=O)C2=C(C[C@@H](C3CC3)O[C@H]2CCc2cccc(Cl)c2)O1 | -11% (inactive) | – | –
41 | CC1(C(=O)O)CCCN(C(=O)/C=C/c2ccccc2)C1 (configuration not stated) | 6.42% (inactive) | – | –
42 | Cc1ccc(S(=O)(=O)N2CCC(C(=O)Nc3cc(C)ccc3C)CC2)cc1 | -25.2% (inactive) | – | –
43 | Cc1cccc(CNC(=O)c2sc(=O)n(Cc3ccccc3C)c2C)c1 | 2.08% (inactive) | – | –
44 | Cc1ccnc(NC(=O)C2CCN(S(=O)(=O)c3c(C)c(C)cc(C)c3C)CC2)c1 | – | – | 11.2 µM (active)
45 | OCCC#Cc1ccc(N2C(c3ccsc3)=Cc3ccc(F)cc3C2c2c[nH]c3ccccc23)cc1 (configuration not stated) | 8.59% (inactive) | – | –
46 | Cc1ccc(C)c(S(=O)(=O)N2CCN(c3ncnc4sccc34)CC2)c1 | – | – | 7.08 µM (active)
47 | CCCc1c(-c2ccccc2F)ncn1Cc1ccccc1OC | -20% (inactive) | – | –
48 | CC(C)c1cc(N=O)cc(C(C)C)c1O | – | inactive | –
49 | CCc1nc2c(OCc3cccc(OC)c3)cccn2c1N(C)C(=O)C(C)C | -4.52% (inactive) | – | –
50 | c1ccc2sc(NN=C3CCCC3)nc2c1 | -13.5% (inactive) | – | –
51 | O=C(CCCO)N/N=C/c1cc(Br)ccc1O | -8.6% (inactive) | – | –
52 | CCOc1ccc(C(=O)NC(C(=O)NCc2ccccn2)C(C)C)cc1 (configuration not stated) | -1.03% (inactive) | – | –

Row | SMILES | activity change, negative = inhibition | outcome | Potency
53 | CC(C)(C)S(=O)N1Cc2cc(C(=O)NCCCN3CCOCC3)nc(-c3cccc(-c4cc5ccccc5o4)c3)c2[C@H]1CCO (some centres not stated) | 14.1% (inactive) | – | –
54 | COc1ccc(Cl)cc1NC(=O)CN(C)C(=O)c1cn(-c2ccccc2)nc1-c1cccs1 | -28.8% (inactive) | – | –
55 | FC(F)(F)c1cccc(N/N=C/c2ccccc2)c1 | -17.6% (inactive) | – | –
56 | Cc1cccc(C(=O)C(O)(c2ccccc2)C2CCCCC2=O)c1 (configuration not stated) | -0.222% (inactive) | – | –
57 | CC(C)(C)NCC(O)COc1cccc2[nH]c(=O)[nH]c12 (configuration not stated) | – | inactive | –
58 | CC(=O)Nc1ccc(C=Cc2ccc([N+](=O)[O-])cc2)cc1 | -1.71% (inactive) | – | –
59 | CCN1C(=O)[C@H]2[C@@H](c3ccc(C(F)(F)F)cc3)N[C@]3(CCCN(Cc4ccc(Br)cc4)C3=O)[C@H]2C1=O | -26.8% (inactive) | – | –
60 | NC(=S)NN=C1CCCC(C(F)(F)F)C1 (configuration not stated) | – | – | 10 µM (active)
61 | CC(C)N1CCc2c(sc(NC(=O)Cc3ccccc3)c2C#N)C1 | -27% (inactive) | – | –
62 | OCC(O)C(O)C(O)C(O)C=Nc1ccc(/C=C/c2ccnc3ccccc23)cc1 (configuration not stated) | 12.1% (inactive) | – | –
63 | CN(N=O)c1ccc(C=C2c3ccccc3-c3ccccc32)cc1 | -18.4% (inactive) | – | –
64 | O=C(c1ccc(C(F)(F)F)cc1)N1CCC(=O)N([C@H](COCc2ccccc2)Cc2ccccc2)CC1 | – | inactive | –
65 | Cc1c(Cl)c([N+](=O)[O-])nn1CCCC(=O)Nc1cc(Cl)ccc1Cl | – | inactive | –
66 | COc1ccc2c(c1)Cc1sc(NC(=O)c3ccccc3Br)nc1-2 | – | – | 11.2 µM (active)
67 | CCOC(=O)C1=CCC(c2ccc(F)cc2)N(S(=O)(=O)c2ccc(C)cc2)C1 (configuration not stated) | 18.9% (inactive) | – | –
68 | COc1ccc(/C=N/Nc2nc3ccccc3c(=O)[nH]2)cc1 | – | inactive | –
69 | COC(=O)c1ccccc1N=NNc1ccc([N+](=O)[O-])cc1 | -7.96% (inactive) | – | –
70 | CN(O)C(=S)c1ccccc1 | – | – | 14.1 µM (active)
71 | COc1ccc(/C=C/c2ccccn2)cc1OC | – | inactive | –
72 | COc1cc(C=C(OC(C)=O)c2ccc3c(c2)OCO3)cc(OC)c1OC | 12.3% (inactive) | – | –
73 | COc1ccc(CS(=O)/C(Cl)=C(/Cl)C(=O)Nc2ccc(OC)nc2)cc1 (configuration not stated) | – | – | 3.98 µM (active)
74 | COc1ccc(NC(=O)CN2C(=O)NC(C)(c3ccccc3)C2=O)cn1 (configuration not stated) | -11.4% (inactive) | – | –
75 | Cc1cc(C)nc(N/N=C/c2ccncc2)n1 | -2.46% (inactive) | – | –
76 | COc1cc(C(=O)N[C@@H](C)C(=O)NCc2ccco2)cc(OC)c1OC | – | inactive | –
77 | CCCNC(=O)C1(C)CCN1C(=O)Cc1ccc(-c2ccccc2)cc1 (configuration not stated) | -12% (inactive) | – | –
78 | CCOC(=O)[C@]12CCC=C1N(CCC1=CCCCC1)C(=O)[C@H](CC(=O)NCc1ccc(C)o1)C2 | -14.5% (inactive) | – | –

Row | SMILES | activity change, negative = inhibition | outcome | Potency
79 | CCC(C(=O)NC(C)(C)C)n1c(-c2ccccc2)nc2ccccc21 (configuration not stated) | -9.32% (inactive) | – | –
80 | CCCCC(=O)N(C)c1c(CC)nc2c(OCc3ccc(S(C)(=O)=O)cc3)cccn12 | -16% (inactive) | – | –
81 | Cc1ccc(S(=O)(=O)Nc2nc(C)cc(N/N=C/c3ccc(O)cc3)n2)cc1 | – | inactive | –
82 | CC(=O)N1Cc2cc(C(=O)NCc3cccc(F)c3)nc(-c3cccc(C4=CCCC4)c3)c2[C@H]1CCO | -22.7% (inactive) | – | –
83 | O=C(NC1=CC(=O)c2ccccc2C1=O)c1ccccc1 | – | – | 7.94 µM (active)
84 | Cc1ccc2nc(-c3ccccc3)c(CC3CCCCC3)n2c1 | – | inactive | –
85 | CC(C)=C(NC(=O)c1ccccc1)C(=O)N/N=C(\C)c1ccccc1O | -21.4% (inactive) | – | –
86 | CN(C)CCNC(=O)Nc1cccc(Cl)c1Cl | -4.83% (inactive) | – | –
87 | CC(C)=CCc1ccc(O)c(=O)cc1C(C)C | – | – | 3.16 µM (active)
88 | COc1ccc(-c2nnc(SC(C)C#N)o2)cc1 (configuration not stated) | – | – | 11.2 µM (active)
89 | CC1(C(=O)O)CCN1C(=O)/C=C/c1ccccc1 (configuration not stated) | 5.83% (inactive) | – | –
90 | Oc1ccccc1-c1cc(-c2ccc(Cl)cc2)n[nH]1 | – | – | 8.91 µM (active)
91 | Cc1[nH]c(=O)c(C(=O)/C=C/c2ccccc2)c2c1CCCC2 | – | – | 3.16 µM (active)
92 | COc1c(C)c2c(c(O)c1C/C=C(\C)CCC(=O)O)C(=O)OC2 | – | – | 5.62 µM (active) and 4.47 µM (active)
93 | CN(C)c1ccc(/C=N\Nc2ccc([N+](=O)[O-])cc2[N+](=O)[O-])cc1Cl | – | inactive | –
94 | COc1ccccc1/C=N\Nc1cc(C)nc(-n2nc(C)cc2C)n1 | – | – | 5.62 µM (active)
95 | c1ccc(-c2nccc(-c3ccc(-n4cnc5ccccc54)cc3)n2)nc1 | – | – | 11.2 µM (active)
96 | Cc1ccc(-c2nnc(SCc3ccccc3C)o2)cc1 | 2.67% (inactive) | – | –
97 | COC(=O)[C@]12CCCCC=C1N(Cc1ccco1)C(=O)[C@H](CC(=O)NCCCCc1ccccc1)C2 | 8.49% (inactive) | – | –
98 | CCC(C)C(=O)O[C@@H]1C[C@@]2(C)C(c3ccoc3)OC(=O)CC23OC2(C)O[C@@]14[C@@]1(C)C(CC(=O)OC)C5(C)CC1(O)C(O)(C5OC(=O)C1(C)OC1C)C(OC(C)=O)[C@@]34O2 (some centres not stated) | -8.3% (inactive) | – | –
99 | O=C(CNC(=O)c1cccnc1)N/N=C/c1cccnc1 | -10.6% (inactive) | – | –
100 | CC1=C(C(=O)N2CCOCC2)CC(CC(=O)NCC2CCCCC2)C(=O)N1Cc1ccc(F)cc1 (configuration not stated) | -20.7% (inactive) | – | –
101 | O=c1[nH]c(NCCO)nnc1Cc1ccc(Cl)cc1 | -6.45% (inactive) | – | –
102 | O=C(NNC(=O)c1ccccc1O)c1ccccc1O | – | – | 15.8 µM (active)
